According to PubChem BioAssay AID1159580 (chemical genetic matrix, 2015):
Where “and” joins values, the source holds several entries; their conditions need not be identical. Identical values can stand only once. The campaign covered roughly 5,500 compounds. About 2,000 (36%) were called active. Another 18% or so got no clear call; they are omitted. Cut-off read from the data, not from the text of the source: active = normalized growth mostly below about 0.91 (no sharp cut-off); inconclusive = no clear call, values can overlap the other calls; inactive = mostly above about 0.92. The list shows a part of the results.

Assay: chemical genetic growth profiling, strain panel (AID 1159580);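 note: tested at 20 µM; growth read once vehicle control cultures reached saturation at 30 °C; 1 = growth at the plate median or of vehicle wells; lower values mean less growth of the strain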
Details: S. cerevisiae deletion strains, growth OD

Measured: normalized growth

COc1c2c(cc3c1OCO3)CC[N+](C)=C2
inactive: locus YAL013W, strain DEP1, hits give low values 1 | locus YAL021C, strain ccr4, hits give low values 0.977 | locus YAL026C, strain drs2, hits give low values 0.995 | locus YAL030W, strain snc1, hits give low values 0.994 | locus YBL061C, strain skt5, hits give low values 1.01 | locus YBR009C, strain hhf1, hits give low values 0.984 | locus YBR021W, strain FUR4, hits give low values 1.02 | locus YBR023C, strain chs3, hits give low values 1.01 | locus YBR171W, strain sec66, hits give low values 0.997 | locus YBR229C, strain ROT2, hits give low values 0.999 | locus YBR231C, strain swc5, hits give low values 1.03 | locus YBR279W, strain paf1, hits give low values 1 | locus YCL011C, strain gbp2, hits give low values 0.986 | locus YCL016C, strain dcc1, hits give low values 0.974 | locus YCL029C, strain bik1, hits give low values 0.993 | locus YCL069W, strain vba3, hits give low values 0.99 | locus YCR088W, strain abp1, hits give low values 1 | locus YDL005C, strain med2, hits give low values 1 | locus YDL035C, strain GPR1, hits give low values 1.01 | locus YDL040C, strain nat1, hits give low values 1.01 | locus YDL074C, strain BRE1, hits give low values 1.04 | locus YDL101C, strain DUN1, hits give low values 1.02 | locus YDL134C, strain PPH21, hits give low values 1.05 | locus YDL185W, strain tfp1, hits give low values 1.01 | locus YDL192W, strain arf1, hits give low values 1 | locus YDR001C, strain nth1, hits give low values 0.977 | locus YDR069C, strain doa4, hits give low values 1.01 | locus YDR101C, strain arx1, hits give low values 1 | locus YDR137W, strain rgp1, hits give low values 1 | locus YDR150W, strain NUM1, hits give low values 0.993 | locus YDR159W, strain sac3, hits give low values 1.08 | locus YDR162C, strain NBP2, hits give low values 1.05 | locus YDR195W, strain ref2 1.01 | locus YDR297W, strain sur2, hits give low values 1.02 | locus YDR318W, strain mcm21, hits give low values 1 | locus YDR334W, strain swr1, hits give low values 0.991 | locus YDR335W, strain msn5, hits give low values 0.996 | locus YDR388W, hits give low values 0.994 | locus YDR392W, strain spt3, hits give low values 0.93 | locus YDR502C, strain sam2, hits give low values 1.01 | locus YEL003W, strain gim4, hits give low values 1 | locus YEL037C, strain rad23, hits give low values 0.986 | locus YEL061C, strain CIN8 (second series), hits give low values 0.998 | locus YER015W, strain faa2, hits give low values 0.998 | locus YER016W, strain bim1, hits give low values 1.01 | locus YER110C, hits give low values 1.01 | locus YER111C, strain swi4, hits give low values 1 | locus YER155C, strain BEM2 (second series), hits give low values 1.06 | locus YER155C, strain BEM2, hits give low values 0.976 | locus YER167W, strain BCK2, hits give low values 0.997 | locus YFR010W, strain ubp6, hits give low values 0.996 | locus YGL078C, strain dbp3, hits give low values 1.04 | locus YGL086W, strain mad1, hits give low values 1.01 | locus YGL167C, strain pmr1, hits give low values 0.993 | locus YGL173C, strain kem1, hits give low values 1.02 | locus YGL227W, strain vid30, hits give low values 0.999 | locus YGL240W, strain doc1, hits give low values 1.02 | locus YGL248W, strain PDE1, hits give low values 1.03 | locus YGL253W, strain hxk2, hits give low values 1 | locus YGR078C, strain PAC10, hits give low values 0.987 | locus YGR135W, strain pre9, hits give low values 1.03 | locus YGR252W, strain gcn5, hits give low values 1.05 | locus YHR013C, strain ard1, hits give low values 0.974 | locus YHR027C, strain rpn1, hits give low values 0.981 | locus YHR030C, strain SLT2, hits give low values 0.989 | locus YHR079C, strain IRE1 (second series), hits give low values 1.01 | locus YHR079C, strain IRE1, hits give low values 1 | locus YHR094C, strain hxt1, hits give low values 1 | locus YHR129C, strain ARP1, hits give low values 1 | locus YHR142W, strain chs7, hits give low values 0.982 | locus YHR200W, strain rpn10, hits give low values 0.998 | locus YIL066C, strain RNR3, hits give low values 1 | locus YIL073C, strain SPO22, hits give low values 1.06 | locus YIL125W, strain kgd1, hits give low values 0.995 | locus YIR030C, strain dcg1, hits give low values 1.01 | locus YJL092W, strain hpr5, hits give low values 0.988 | locus YJL095W, strain BCK1 (second series), hits give low values 1 | locus YJL095W, strain BCK1, hits give low values 1.05 and 0.977 | locus YJL115W, strain asf1, hits give low values 0.977 | locus YJL129C, strain trk1, hits give low values 1.01 | locus YJL134W, strain LCB3, hits give low values 0.994 | locus YJL154C, strain vps35, hits give low values 0.985 | locus YJL164C, strain tpk1, hits give low values 0.965 | locus YJL166W, strain qcr8, hits give low values 1.01 | locus YJL168C, strain set2, hits give low values 1.01
